AT treatment = candidate therapy for ataxia-telangiectasia | 0.19% of 320,000 active | AID 485349 | F2112 A-T fibroblasts, KAP-1 phosphorylation AlphaLISA; neocarzinostatin DNA damage 30 min before lysis | Potency, µM (doses to about 57.5 µM), for the others: at the highest dose activation, most hits filed as activators; note: potency is the fitted concentration of half-maximal effect; % of control where 0% means no effect; nearly all actives have a fitted effect of over 45% in size
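hTERT-immortalized A-T patient fibroblasts (F2112), 500 cells/well in OPTI-MEM, 1% FBS, got compounds for 60 min, then NCS for 30 min at 37C. Lysates were then assayed for phospho-KAP-1 by AlphaLISA (anti-pKAP1 donor, anti-KAP1 acceptor beads), 6 hr at 25C.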
Nrf2 activator = Nrf2 pathway activation; AREc32 ARE-luciferase reporter (MCF7-derived line), luminescence, 24 h; Potency, µM (titrated, usually from 46.1 µM), for the others: at the top dose activation, actives largely listed as activators; 0.31% of 410,000 active; AID 624171; note: potency is the fitted concentration of half-maximal effect; % of control where 0% means no effect; nearly all actives have a fitted effect of over 65% in size
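AREc32_Fluc, 1000 cells/well, OPTI-MEM + 5% FBS, o/n 37 deg C 5% CO2; 23 nL cpd by pin tool, 24 hr; Steady-Glo 30 min RT, luminescence.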
TCR activator = activates T cell receptor signaling | AID 504894 | primary human leukocytes, anti-CD3, IL-2 HTRF, 48 h | 330,000 tested, under 10 active | Potency, µM (top dose mostly 9.22 µM), inactives show at the top dose activation of IL-2 secretion, actives largely listed as activators; note: % of control where 0% means no effect
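1) Mix primary human leukocytes, a-CD3 beads and compound. 2) Incubate 48 hr. 3) Add HTRF IL-2 reagents (a-IL-2-K, a-IL-2-d2).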
A549 viability = kills or reduces viability of A549 cells in Nrf2 counter-screen | A549 ARE-Fluc cells, CellTiter-Fluor viability, 18-24 h | Potency, µM (series often up to 46 µM), for the others: at the top dose activity change, negative = cytotoxicity, usual class: inhibitors | 0.16% of 390,000 active | AID 504648; note: potency is the fitted concentration of half-maximal effect; % is set by controls: 0 for no effect and ±100 for the full control effect
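Cytotoxicity counterscreen: CellTiter-Fluor fluorescence was measured in A549 ARE_Fluc cells after 18-24 h of compound exposure in a concentration series. The subsequent BugLite luminescent read reports ARE-luciferase activity.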
Nrf2 inh = Nrf2 pathway inhibition; A549 ARE-Fluc reporter, luciferase luminescence, 18-24 h; Potency, µM (top dose mostly 46 µM), inactives show top-dose activity change, negative = inhibition, actives largely listed as inhibitors; 2.1% of 360,000 active; AID 504444; note: potency is the fitted concentration of half-maximal effect; % is set by controls: 0 for no effect and ±100 for the full control effect; nearly all actives have a fitted effect of over 60% in size
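Nrf2 activity is the BugLite luminescence, read 15 min after reagent at room temperature, following CellTiter-Fluor cytotoxicity readout (30 min, 37C). Compound titrations were applied for 18-24 h to 5000 A549 ARE_Fluc cells/well in 5% FBS OPTI-MEM.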
CCT modulator = modulators of cytosolic chaperonin (CCT/TRiC) activity; purified chaperonin ATPase assay, HTRF ADP detection, 30 min; activity change, % (no concentration beside the values), hits read low; 0.3% of 360,000 active; in the data active = activity change below about -30%; note: % is set by controls: 0 for no effect and ±100 for the full control effect
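Nucleotide hydrolysis assay: TRiC at 20–40 nM final (set by batch activity) with 10 uM ATP, 30 min at 37 °C, in presence of 76 uM compound. Detection by competitive ADP HTRF, 30 min ambient.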
The depositor's hits bear a star; ? = inconclusive; . = no result shown; [ ] = dose if it differs, or a comment. Hits are enriched below; roughly 2.6% of the tested compounds scored in any of these assays. Unless noted, calls come from the whole dose curve; as a rule, active = well fitted curve in the direction sought with a large enough effect; inconclusive = small, poorly fitted or top-dose-only effect, or another doubt; inactive = no such curve, though single readings can be large; an effect the other way counts as inactive or inconclusive.

SMILES	AT treatment	Nrf2 activator	TCR activator	A549 viability	Nrf2 inh	CCT modulator
COC(=O)[C@@H](Cc1ccccc1)NC(=O)NCCc1ccc(OC)c(OC)c1	0%	0%	-2%	-1%	1%	-3
O=c1c2sc3ccccc3c2n(Cc2ccc(F)cc2Cl)c(=O)n1Cc1ccccc1	.	0%	.	0%	1%	.
S=C(NCCCN1CCOCC1)N1CCN(c2nc(-c3ccccc3)cs2)CC1	1%	4%	-6%	1%	-11%	-11
S=C(NCCCN1CCOCC1)N1CCN(c2nc(-c3ccc(Cl)cc3)cs2)CC1	4%	-3%	-6%	?	13µM*	-6
COc1ccc(N(CC(=O)Nc2cc(C)ccc2C)S(=O)(=O)c2c(C)noc2C)cc1	11%	-1%	-2%	-6%	?	-1
CN(c1ccccc1)P(=O)(N(C)c1ccccc1)N(C)c1ccccc1	9%	0%	5%	?	16µM*	-1
CCN(CC)c1ccc(NC(=O)Cn2cc3c(n2)CCCC3)c(C)c1	.	-1%	.	5%	?	.
Cc1ccccc1Cn1cc(NC(=O)c2noc3c2CC(C(C)(C)C)CC3)cn1 (stereo not given)	-5%	-1%	-2%	?	?	-4
CCOC(=O)c1c(-c2ccc(C)o2)csc1NC(=O)CN(C)CC(=O)Nc1ccc(C)cc1	.	-1%	3%	-27%	16µM*	-2
O=c1c2cn[nH]c2nc(SCc2ccc3c(c2)OCCO3)n1-c1ccccc1	0%	3%	-8%	-16%	21µM*	-6
C=CCn1cc(CN2CCC(C(=O)Nc3ccc(Oc4cccnc4)cc3)CC2)c(C)n1	9%	3%	7%	3%	4%	-31*
Cc1cc(C(=O)COC(=O)c2ccc([N+](=O)[O-])o2)c(C)n1CC1CCCO1 (stereo not given)	-3%	16µM*	2%	-2%	?	-3
O=C(NCc1ccncc1)c1ccc(NS(=O)(=O)c2ccc(F)cc2)cc1	14%	-1%	1%	0%	-2%	-6
COc1ccc(-c2noc(CCCC(=O)NC3CCCC3)n2)cc1	-15%	-1%	-4%	?	12µM*	0
O=c1[nH]cncc1OCc1ccccc1	.	0%	2%	1%	3%	-26
Cc1ccc(S(=O)(=O)N2CCOCC2)cc1NC(=O)COC(=O)c1ccc(Cl)s1	-2%	0%	-11%	7%	16%	0
COc1ccccc1-c1noc(-c2ccc(N3CCN(C)CC3)c([N+](=O)[O-])c2)n1	.	2%	.	-1%	5%	.
O=C(Nc1ccc(N2CCCCC2)cc1)c1ccccc1	-2%	-1%	.	-2%	?	-66*
Cc1cc(C)cc(OCC(=O)N(Cc2ccc(Cl)cc2)C2CCS(=O)(=O)C2)c1 (stereo not given)	.	8%	.	-8%	-12%	.
COc1ccc(N(Cc2ccccc2)S(=O)(=O)c2cccc(C(=O)Nc3ncccc3C)c2)cc1	3%	16%	1%	-8%	18µM*	1
CCCCn1c(=N)n(CC(=O)c2ccco2)c2ccccc21	15%	13%	.	2%	-26%	1
COc1ccc(-n2nc(C(=O)NCc3ccc(F)cc3Cl)c3c4ccccc4n(C)c3c2=O)cc1Cl	.	0%	.	8%	7%	.
CC(=O)c1ccc(NC(=O)CCn2cccn2)cc1	.	4%	.	6%	?	.
COc1ccc(N2CCN(C(=O)c3ccc(N(C)S(=O)(=O)c4ccc(C)cc4)cc3)CC2)cc1	17%[11.5 µM]	1%	-3%	-10%	18µM*	-3
CCOC(=O)C1=C(COC(=O)CSc2ccc(C)cc2C)NC(=O)NC1C (stereo not given)	-2%	0%	-3%	-4%	6%	0
SMILES	AT treatment	Nrf2 activator	TCR activator	A549 viability	Nrf2 inh	CCT modulator
O=C(Nc1ccc(NC(=O)c2sc3ccccc3c2Cl)cc1Cl)c1ccco1	6%	4%	.	-7%	?	-33*
O=C(Nc1cccc(S(=O)(=O)N2CCCCCC2)c1)c1ccc(Cl)nc1	23%	3%	14%	?	21µM*	-3
COCCn1c(SCC(=O)c2c(-c3ccccc3)n(C)c3ccccc23)nnc1-c1ccncc1	0%	0%	-9%[46.1 µM]	0%	?	1
O=C1NC(Cc2ccccc2)c2nc3ccc(F)cc3c(=O)n2-c2ncccc21 (stereo not given)	.	0%	.	.	.	-3
CC(C)C(=O)NC(c1ccc(Cl)cc1Cl)c1ccc2cccnc2c1O (stereo not given)	-4%	4%	-2%	?	13µM*	1
CC(C)Cn1c(SC(C)C(=O)Nc2ccc3c(c2)OCCO3)nc2ccccc2c1=O (stereo not given)	0%	0%	2%	-1%	-21%	-5
Cc1cccc(C)c1OCc1cc(C(=O)NCC2CCCCC2)no1	14%	0%	-4%	11%	10%	0
CCCCN(C(=O)CSc1nnc(-c2ccc(Cl)cc2)o1)c1c(N)n(CC(C)C)c(=O)[nH]c1=O	7%	0%	3%	?	18µM*	1
Cc1oc(-c2ccccc2F)nc1CN1CCC(C(=O)NCCC2=CCCCC2)CC1	-4%	2%	4%	-13%	11%	-52*
COc1ccc(C)cc1NC(=O)Cn1nc(N2CCN(c3ccccc3OC)CC2)ccc1=O	.	0%	.	-8%	-24%	.
CC1CCc2onc(C(=O)N3CCN(c4ccc(Cl)cc4)CC3)c2C1 (stereo not given)	.	0%	.	-4%	21µM*	.
COc1ccc(Cl)c2sc(NC(=O)c3ccc(S(=O)(=O)N4CCOCC4)cc3)nc12	.	0%	.	7%	.	.
O=[N+]([O-])c1ccc(N2CCN(C(=S)Nc3cccc(F)c3)CC2)cc1	5%	4%	-2%	-18%	16µM*	1
CCOC(=O)c1cnc(-c2ccccc2)nc1Oc1ccccc1	5%	13µM*	0%	-1%	.	-1
O=C(Nc1cc(C(F)(F)F)ccc1Cl)c1ccc(NC(=O)C(F)(F)F)cc1	-1%	5%	-3%[46.1 µM]	6%	?	3
COc1ccc2nc(N3CCCCC3)c(C#N)cc2c1	20µM*	6%	15%	18%	?	-4
COc1ccc(OCC(=O)Nc2cc(-c3nn(C)c(=O)c4ccccc34)ccc2OC)cc1	3%	1%	.	-14%	23µM*	-1

High-throughput results: PubChem, National Center for Advancing Translational Sciences (NCATS)
